Consider 9 molecules from PubChem BioAssay (NCI).

Test [1] can be described thus: NCI Yeast Anticancer Drug Screen. Data for the rad50 strain (AID 155).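 Note: 0% = growth of vehicle-only cultures of the same strain.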 As to conditions: S. cerevisiae rad50 strain growth inhibition, hits give high values. In outline:
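Relative growth inhibition (compound vs vehicle) was measured in yeast with a defined repair-gene alteration.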

Test [2] in a line: NCI Yeast Anticancer Drug Screen. Data for the mec2-1 strain (AID 157). The note with it: S. cerevisiae mec2-1 strain, hits give high values. Put shortly: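 Using mec2-1 yeast: add compound, measure growth, express inhibition versus vehicle-treated cultures.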
Test [3] in a line: NCI Yeast Anticancer Drug Screen. Data for the sgs1 mgt1 strain (AID 161).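 Note: 0% = growth of cultures given vehicle only.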 The note with it: S. cerevisiae sgs1 mgt1 strain, hits give high values. In outline: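 Percent growth inhibition was derived by comparing compound-exposed mutant yeast with vehicle-exposed cultures. The strain carries alterations in DNA damage repair.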
Test [4] in a line: NCI Yeast Anticancer Drug Screen. Data for the cln2 rad14 strain (AID 165).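 Note: 0% = growth equal to vehicle treated cultures.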 As to conditions: S. cerevisiae cln2 rad14 strain, hits give high values. In outline: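 Yeast strain cln2 rad14, bearing defects in cell cycle control and DNA repair, serves as the test system; values reflect growth inhibition compared with vehicle.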
The nature of test [5]: NCI Yeast Anticancer Drug Screen. Data for the bub3 strain (AID 167). The note with it: S. cerevisiae bub3 mutant strain, hits give high values. Put shortly:
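Screening used yeast with an engineered genetic alteration affecting cell cycle control. Compound-exposed cultures were compared with vehicle cultures, and reduced growth was taken as inhibition.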

Test [6] in a line: NCI Yeast Anticancer Drug Screen. Data for the mlh1 rad18 strain (AID 175). As to conditions: S. cerevisiae mlh1 rad18 strain growth inhibition, hits give high values. Put shortly: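 Steps: expose repair-defective yeast to compound; measure growth; express inhibition against vehicle-treated controls.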
[7] abbreviates: at 5.0 µM (retest, dose inferred, filed as 0.5).
The mark [8] stands for this setting: at 50.0 µM (retest, dose inferred, filed as 5.0).

Compounds without any hit were thinned out: in the full panel of roughly 79,000, 15% have a hit. Unmarked numbers belong to inactive results. Active and inactive are the calls of the source. Cut-off read from the data, not from the text of the source: active = growth inhibition above about 70%; inactive = the rest.

Turning to `O=C1C(Cl)=C(N2C(=O)CCC2=O)C(=O)c2ccccc21`, the growth inhibition in test [1] (setting [7]) is 77% (active); in test [1] (setting [8]), 98% (active); in test [1] (at 50.0 µM), 87.6% (active); in test [2] (setting [7]), 99% (active); in test [2] (setting [8]) it was 99% (active); in test [2] (at 50.0 µM) it was 90.4% (active). In addition, the growth inhibition in test [3] (setting [7]) is 99% (active); in test [3] (setting [8]) it was 100% (active); in test [3] (at 50.0 µM), 91.6% (active); in test [4] (setting [7]), 94% (active); in test [4] (setting [8]), 99% (active); in test [4] (at 50.0 µM) it was 89.4% (active). Besides, the growth inhibition is 100% (active) in test [5] (setting [7]); 99% (active) in test [5] (setting [8]); 88.9% (active) in test [5] (at 50.0 µM); 72% (active) in test [6] (setting [7]); 98% (active) in test [6] (setting [8]); 89% (active) in test [6] (at 50.0 µM).

Turning to `C/C(=N/NC(=S)Nc1ccccc1Cl)c1ccccn1`, the growth inhibition in test [1] (setting [7]) is -1%; in test [1] (setting [8]), 19%; in test [1] (at 50.0 µM), 70.4% (active); in test [2] (setting [7]), -30%; in test [2] (setting [8]), 11%; in test [2] (at 50.0 µM), 50.1%. Moreover, the growth inhibition was -51% in test [3] (setting [7]); 22% in test [3] (setting [8]); 81.3% (active) in test [3] (at 50.0 µM); 3% in test [4] (setting [7]); 5% in test [4] (setting [8]); 78.3% (active) in test [4] (at 50.0 µM). Also, the growth inhibition in test [5] (setting [7]) is -37%; in test [5] (setting [8]), 17%; in test [5] (at 50.0 µM), 56.2%; in test [6] (setting [7]), -21%; in test [6] (setting [8]), 20%; in test [6] (at 50.0 µM), 77.2% (active).

`Cc1ccc2c(c1C)-c1c(ccc(C)c1C)C(=O)C2=O`: the growth inhibition in test [1] (setting [7]) is 13%; in test [1] (setting [8]) it was 98% (active); in test [1] (at 50.0 µM), 99.3% (active); in test [2] (setting [7]), 35%; in test [2] (setting [8]), 99% (active); in test [2] (at 50.0 µM), 99.4% (active). The growth inhibition in test [3] (setting [7]) was 5%; in test [3] (setting [8]), 99% (active); in test [3] (at 50.0 µM), 99.7% (active); in test [4] (setting [7]), -14%; in test [4] (setting [8]) it was 98% (active); in test [4] (at 50.0 µM), 99.6% (active). In addition, the growth inhibition in test [5] (setting [7]) was 46%; in test [5] (setting [8]), 98% (active); in test [5] (at 50.0 µM), 99.5% (active); in test [6] (setting [7]) it was 75% (active); in test [6] (setting [8]) it was 99% (active); in test [6] (at 50.0 µM) it was 99.5% (active).

Consider `O=c1c2cccc3cccc(c4oc5c6cccc7cccc(c(=O)c5c14)c76)c32`, for which the growth inhibition in test [1] (setting [7]) is 16%; in test [1] (setting [8]) it was 92% (active); in test [1] (at 50.0 µM), 95.5% (active); in test [2] (setting [7]) it was 13%; in test [2] (setting [8]), 97% (active); in test [2] (at 50.0 µM) it was 88.5% (active). In addition, the growth inhibition in test [3] (setting [7]) was 15%; in test [3] (setting [8]), 97% (active); in test [3] (at 50.0 µM), 97.2% (active); in test [4] (setting [7]), 13%; in test [4] (setting [8]) it was 88% (active); in test [4] (at 50.0 µM) it was 93.9% (active). The growth inhibition in test [5] (setting [7]) is 37%; in test [5] (setting [8]) it was 94% (active); in test [5] (at 50.0 µM) it was 96.3% (active); in test [6] (setting [7]), 17%; in test [6] (setting [8]), 97% (active); in test [6] (at 50.0 µM) it was 98.9% (active).

Regarding `O=C(O)c1ccc(NC(c2ccccc2)c2ccc3cccnc3c2O)cc1` (configuration not stated), the growth inhibition in test [1] (setting [7]) was -12%; in test [1] (setting [8]) it was 98% (active); in test [1] (at 50.0 µM) it was 98.2% (active); in test [2] (setting [7]) it was 2%; in test [2] (setting [8]), 98% (active); in test [2] (at 50.0 µM) it was 98% (active). Moreover, the growth inhibition was -8% in test [3] (setting [7]); 98% (active) in test [3] (setting [8]); 97.8% (active) in test [3] (at 50.0 µM); -40% in test [4] (setting [7]); 95% (active) in test [4] (setting [8]); 97.5% (active) in test [4] (at 50.0 µM). For the same molecule, the growth inhibition in test [5] (setting [7]) is -3%; in test [5] (setting [8]), 98% (active); in test [5] (at 50.0 µM), 97.7% (active); in test [6] (setting [7]) it was 9%; in test [6] (setting [8]), 98% (active); in test [6] (at 50.0 µM), 98.2% (active).

As to `NCc1cccc(O)c1O`, the growth inhibition was 27% in test [1] (setting [7]); 61% in test [1] (setting [8]); 73.7% (active) in test [1] (at 50.0 µM); 22% in test [2] (setting [7]); 41% in test [2] (setting [8]); 81.1% (active) in test [2] (at 50.0 µM). Besides, the growth inhibition in test [3] (setting [7]) is 14%; in test [3] (setting [8]), 51%; in test [3] (at 50.0 µM) it was 41.5%; in test [4] (setting [7]), 15%; in test [4] (setting [8]) it was 46%; in test [4] (at 50.0 µM) it was 24.7%. In addition, the growth inhibition in test [5] (setting [7]) is 20%; in test [5] (setting [8]) it was 72% (active); in test [5] (at 50.0 µM) it was 53.6%; in test [6] (setting [7]) it was 28%; in test [6] (setting [8]), 44%; in test [6] (at 50.0 µM), 24.9%.

As for `O=C(c1ccccc1)c1c(CO[N+](=O)[O-])n([O-])c2ccccc2[n+]1=O`, the growth inhibition in test [1] (setting [7]) was 20%; in test [1] (setting [8]), 97% (active); in test [1] (at 50.0 µM), 98.5% (active); in test [2] (setting [7]), 14%; in test [2] (setting [8]), 99% (active); in test [2] (at 50.0 µM), 99% (active). Also, the growth inhibition is 10% in test [3] (setting [7]); 98% (active) in test [3] (setting [8]); 98.3% (active) in test [3] (at 50.0 µM); 10% in test [4] (setting [7]); 96% (active) in test [4] (setting [8]); 99.2% (active) in test [4] (at 50.0 µM). Further, the growth inhibition in test [5] (setting [7]) is -5%; in test [5] (setting [8]), 98% (active); in test [5] (at 50.0 µM), 97.7% (active); in test [6] (setting [7]), 48%; in test [6] (setting [8]), 99% (active); in test [6] (at 50.0 µM), 98.8% (active).

For the molecule `CC(=O)c1c(O)c(C)c(O)c2c1OC1=CC(=O)c3c(C)noc3C12C` (configuration not stated), the growth inhibition in test [1] (setting [7]) was -1%; in test [1] (setting [8]), 10%; in test [1] (at 50.0 µM), 24.9%; in test [2] (setting [7]), -3%; in test [2] (setting [8]), 7%; in test [2] (at 50.0 µM), 26.1%. Moreover, the growth inhibition in test [3] (setting [7]) is -2%; in test [3] (setting [8]), 10%; in test [3] (at 50.0 µM), -2.55%; in test [4] (setting [7]), 10%; in test [4] (setting [8]), 16%; in test [4] (at 50.0 µM), 25.3%. Further, the growth inhibition in test [5] (setting [7]) is -9%; in test [5] (setting [8]) it was 1%; in test [5] (at 50.0 µM) it was 12.8%; in test [6] (setting [7]), -1%; in test [6] (setting [8]) it was 10%; in test [6] (at 50.0 µM), 54.1%.

As for `CC1(c2ccc(S(=O)(=O)c3ccccc3)cc2)OC(=O)C=CC1=O` (configuration not stated), the growth inhibition was 82% (active) in test [1] (setting [7]); 100% (active) in test [1] (setting [8]); 99.2% (active) in test [1] (at 50.0 µM); 92% (active) in test [2] (setting [7]); 99% (active) in test [2] (setting [8]); 99.5% (active) in test [2] (at 50.0 µM). Further, the growth inhibition in test [3] (setting [7]) is 94% (active); in test [3] (setting [8]) it was 99% (active); in test [3] (at 50.0 µM) it was 99.5% (active); in test [4] (setting [7]) it was 44%; in test [4] (setting [8]), 98% (active); in test [4] (at 50.0 µM), 99.2% (active). Moreover, the growth inhibition was 94% (active) in test [5] (setting [7]); 99% (active) in test [5] (setting [8]); 99.5% (active) in test [5] (at 50.0 µM); 97% (active) in test [6] (setting [7]); 99% (active) in test [6] (setting [8]); 99.5% (active) in test [6] (at 50.0 µM).
